Usually inhibition stands for the relative decrease from the control value, in per cent.

A number with no mark means an inactive call. For part of these data: Potency and affinity values are given separately. Activity calls are given as the source filed them. Unless noted, the rule behind the calls is not given here.

In PubChem BioAssay one finds growth inhibition, inhibition and outcome data, which are given here for 21 molecules.

A short description of experiment [1]: antimalarial activity against Dd2 strain (AID 2302;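 active = growth inhibition above 50% at the single 2 µM test dose, taken to imply half-maximal potency below 2 µM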;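 note: 0% = DMSO untreated growth and 100% = chloroquine plus artemisinin killed control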). As to conditions: P. falciparum Dd2 in RBCs, LDH growth readout, 72 h; at 2 µM; stronger effect = higher value.
A short description of experiment [2]: human hepatoma cell viability loss – ATP luminescence, cytotoxicity control for P. falciparum antimalarial project, primary screen (AID 2303;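 active = inhibition above 50%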;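 note: 0% = DMSO wells and 100% = digitonin-killed cells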). The note with it: HepG2 viability, 24-48 h, at 10 µM, stronger effect = higher value.
Experiment [3] concerns the target L-lactate dehydrogenase (Plasmodium falciparum (isolate CDC / Honduras)) (UniProt Q27743). The experiment is described as follows: PfLDH activity inhibition – cell lysate, 3D7 strain, counter-screen for P. falciparum growth inhibition project (AID 2304).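 Note: 0% = vehicle and 100% = reference inhibitor.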 As to conditions: P. falciparum 3D7 crude extract, LDH APAD/NBT absorbance; at 2 µM; stronger effect = higher value. In general terms: A counterscreen serves to expose hits that act by an unwanted route or on another target.

The nature of experiment [4]: inhibition of 3D7 malaria parasite growth – strain 3D7 (AID 2306).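 Note: 0% = DMSO wells and 100% = chloroquine plus artemisinin control wells.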 The note with it: P. falciparum 3D7 erythrocytic growth, LDH absorbance, 72 h; at 2 µM; stronger effect = higher value.
Experiment [5] deals with Calcium-dependent protein kinase 1 (Plasmodium falciparum (isolate 3D7)) (UniProt P62344). The experiment is described as follows: PfCDPK1 kinase inhibitors, biochemical, TCAMS library (AID 1159585; cut-off not given, nearly all actives have IC50 up to about 0.98 µM;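 note: inhibitors leave more ATP so luminescence rises with inhibition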). As to conditions: recombinant PfCDPK1, Kinase-Glo ATP depletion luminescence.
Sequence of Calcium-dependent protein kinase 1 (Plasmodium falciparum (isolate 3D7)) (P62344 whole entry, looked up): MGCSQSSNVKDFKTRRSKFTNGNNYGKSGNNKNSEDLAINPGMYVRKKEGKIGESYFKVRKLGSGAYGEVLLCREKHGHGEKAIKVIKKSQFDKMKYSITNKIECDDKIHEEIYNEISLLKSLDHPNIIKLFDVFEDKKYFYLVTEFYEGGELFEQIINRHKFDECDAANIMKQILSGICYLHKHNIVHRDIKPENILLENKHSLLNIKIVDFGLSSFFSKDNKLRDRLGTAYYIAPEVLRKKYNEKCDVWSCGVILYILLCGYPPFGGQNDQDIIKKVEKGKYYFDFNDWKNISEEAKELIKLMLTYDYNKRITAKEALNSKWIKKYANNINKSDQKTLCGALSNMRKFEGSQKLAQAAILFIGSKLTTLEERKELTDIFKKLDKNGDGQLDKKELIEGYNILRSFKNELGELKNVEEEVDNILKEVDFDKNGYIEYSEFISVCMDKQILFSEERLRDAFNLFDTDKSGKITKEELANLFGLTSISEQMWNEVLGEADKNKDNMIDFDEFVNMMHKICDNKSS
Experiment [6] deals with Plasmodium falciparum protein kinase 6 (PK6, PF3D7_1337100) (UniProt Q8IDW1). Nature of the experiment: PfPK6 kinase inhibitors, biochemical, TCAMS library (AID 1159586). As to conditions: recombinant PfPK6, Kinase-Glo ATP depletion luminescence.
Sequence of Plasmodium falciparum protein kinase 6 (PK6, PF3D7_1337100) (Q8IDW1 1-305): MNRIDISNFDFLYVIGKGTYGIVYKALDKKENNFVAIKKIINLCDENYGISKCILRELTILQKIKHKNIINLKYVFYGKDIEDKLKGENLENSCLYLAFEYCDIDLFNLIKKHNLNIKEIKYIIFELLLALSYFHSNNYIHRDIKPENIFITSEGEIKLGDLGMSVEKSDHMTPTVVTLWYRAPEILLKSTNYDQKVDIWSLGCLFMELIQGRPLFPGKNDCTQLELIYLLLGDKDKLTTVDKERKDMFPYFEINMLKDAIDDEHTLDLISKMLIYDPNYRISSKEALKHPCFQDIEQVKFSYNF
Experiment [7] addresses Protein kinase 7 (PK7), Plasmodium falciparum 3D7 (PF3D7_0213400) (UniProt Q7YTF7). The experiment is described as follows: inhibition of Plasmodium PK7 catalytic activity – biochemical, TCAMS antimalarial set, Kinase-Glo luminescence (AID 1159587). The note with it: recombinant PfPK7, Kinase-Glo ATP depletion luminescence.
Experiment [8] addresses Calcium-dependent protein kinase 4 (Plasmodium falciparum (isolate 3D7)) (UniProt Q8IBS5). The experiment is described as follows: PfCDPK4 kinase inhibitors, biochemical, TCAMS library (AID 1159588; cut-off not given, nearly all actives have IC50 up to about 0.91 µM). As to conditions: recombinant PfCDPK4, Kinase-Glo ATP depletion luminescence.

Sequence of Protein kinase 7 (PK7), Plasmodium falciparum 3D7 (PF3D7_0213400) (Q7YTF7 1-343): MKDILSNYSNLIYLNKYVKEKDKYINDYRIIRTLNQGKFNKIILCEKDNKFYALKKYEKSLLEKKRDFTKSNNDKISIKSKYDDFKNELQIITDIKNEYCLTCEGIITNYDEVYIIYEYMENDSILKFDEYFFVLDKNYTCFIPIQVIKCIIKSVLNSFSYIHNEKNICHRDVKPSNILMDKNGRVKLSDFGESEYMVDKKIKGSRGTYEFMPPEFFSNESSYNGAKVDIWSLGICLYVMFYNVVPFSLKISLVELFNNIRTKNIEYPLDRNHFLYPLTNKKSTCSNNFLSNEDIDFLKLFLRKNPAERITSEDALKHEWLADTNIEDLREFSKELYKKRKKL
Sequence of L-lactate dehydrogenase (Plasmodium falciparum (isolate CDC / Honduras)) (Q27743 whole entry, looked up): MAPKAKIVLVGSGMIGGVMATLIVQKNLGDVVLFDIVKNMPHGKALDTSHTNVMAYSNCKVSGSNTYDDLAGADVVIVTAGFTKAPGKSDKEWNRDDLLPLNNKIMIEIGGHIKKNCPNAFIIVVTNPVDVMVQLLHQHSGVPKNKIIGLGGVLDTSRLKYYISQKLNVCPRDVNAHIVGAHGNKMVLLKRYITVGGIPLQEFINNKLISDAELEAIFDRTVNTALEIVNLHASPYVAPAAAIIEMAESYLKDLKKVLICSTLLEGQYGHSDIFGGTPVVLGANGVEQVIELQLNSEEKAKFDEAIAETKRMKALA
Sequence of Calcium-dependent protein kinase 4 (Plasmodium falciparum (isolate 3D7)) (Q8IBS5 whole entry, looked up): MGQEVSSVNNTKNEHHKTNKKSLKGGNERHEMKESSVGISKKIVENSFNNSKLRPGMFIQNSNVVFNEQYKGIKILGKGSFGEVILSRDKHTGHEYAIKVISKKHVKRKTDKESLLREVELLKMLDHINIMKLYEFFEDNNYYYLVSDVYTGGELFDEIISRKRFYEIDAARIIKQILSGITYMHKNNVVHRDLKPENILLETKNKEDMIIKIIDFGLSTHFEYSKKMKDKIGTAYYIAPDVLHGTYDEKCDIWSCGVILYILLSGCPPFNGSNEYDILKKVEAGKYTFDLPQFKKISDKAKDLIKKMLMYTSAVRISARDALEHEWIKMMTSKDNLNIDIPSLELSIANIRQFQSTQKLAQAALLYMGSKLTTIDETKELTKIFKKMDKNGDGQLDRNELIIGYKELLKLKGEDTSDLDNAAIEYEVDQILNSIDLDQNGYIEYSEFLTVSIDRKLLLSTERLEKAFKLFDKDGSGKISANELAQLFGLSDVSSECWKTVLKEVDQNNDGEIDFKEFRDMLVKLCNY

Regarding `Cc1noc(C)c1-c1cccc(CNCc2ccc(-c3cccc(-c4nc5c(C)cccc5[nH]4)c3)cc2)c1`, the growth inhibition in experiment [1] is 94% (active); in experiment [4], 101% (active). The inhibition is 24% in experiment [2] and 7% in experiment [3]. Besides, the result in experiment [5], in experiment [6], in experiment [7] and in experiment [8] was inactive.
With `Fc1cccc(COc2ccc(Nc3ncnc4sc(C#C[C@H]5CCCN5)cc34)cc2F)c1`, the growth inhibition is 17% in experiment [1] and 98% (active) in experiment [4]. For the same molecule, the values for the inhibition in experiment [2] and in experiment [3] were 13% and 5%, respectively. Further, the result in experiment [5], in experiment [6], in experiment [7] and in experiment [8] was inactive.
Consider `CC(C)(C)c1ccc(NC(=O)c2cccc(CN3CCCN(Cc4cccc(O)c4)CC3)c2)cc1`, for which the growth inhibition in experiment [1] is 69% (active); in experiment [4] it was 101% (active). The inhibition in experiment [2] is 97% (active); in experiment [3] it was 4%. The result in experiment [5], in experiment [6], in experiment [7] and in experiment [8] was inactive.
For `CN1CCN(Cc2cccc(-c3cc4nccc(Nc5ccc(Oc6ccccc6)cc5)c4cc3Cl)c2)CC1`, the growth inhibition in experiment [1] is 96% (active); in experiment [4] it was 101% (active). Besides, the inhibition in experiment [2] was 10%; in experiment [3] it was -3%. Further, the outcome in experiment [5], in experiment [6], in experiment [7] and in experiment [8] was inactive.
As to `NC(N)=Nc1nc(-c2cccc(NC(=O)NCCc3c[nH]c4ccc(OCc5ccccc5)cc34)c2)cs1`, the growth inhibition in experiment [1] is 30%; in experiment [4], 101% (active). Further, the inhibition in experiment [2] was -2%; in experiment [3], 0%. Also, the result in experiment [5], in experiment [6], in experiment [7] and in experiment [8] was inactive.
Turning to `CCCCNc1cc(NCCCC)c2c(n1)[nH]c1ccccc12`, the figures for the growth inhibition in experiment [1] and in experiment [4] were 94% (active) and 100% (active), respectively. Also, the inhibition in experiment [2] was 13%; in experiment [3], -1%. Also, the outcome in experiment [5], in experiment [6], in experiment [7] and in experiment [8] was inactive.
As to `COc1ccc(-c2nc(NC(=O)CS(=O)(=O)c3ccc(F)cc3)sc2C)cc1`, the growth inhibition was 99% (active) in experiment [1] and 100% (active) in experiment [4]. The inhibition is 20% in experiment [2] and -3% in experiment [3]. In addition, the outcome in experiment [5], in experiment [6], in experiment [7] and in experiment [8] was inactive.
For `Cc1sc2ncnc(Sc3nc4ccccc4[nH]3)c2c1C`, the growth inhibition is 100% (active) in experiment [1] and 99% (active) in experiment [4]. The inhibition in experiment [2] is 14%; in experiment [3] it was 1%. Moreover, the outcome in experiment [5], in experiment [6], in experiment [7] and in experiment [8] was inactive.
On to `Cc1nnc2c(NC(=O)NC3CCCC3)cc3cc(-c4ccc(CN5CCCCC5)cc4)ccc3n12`, for which the values for the growth inhibition in experiment [1] and in experiment [4] were 93% (active) and 99% (active), respectively. The inhibition in experiment [2] is 100% (active); in experiment [3] it was -3%. Also, the outcome in experiment [5], in experiment [6], in experiment [7] and in experiment [8] was inactive.
`COc1ccc2nccc([C@@H](O)CN3CCC(NCCNc4ccccn4)CC3)c2c1`: the values for the growth inhibition in experiment [1] and in experiment [4] were 14% and 101% (active), respectively. For the same molecule, the values for the inhibition in experiment [2] and in experiment [3] were 18% and -4%, respectively. For the same molecule, the result in experiment [5], in experiment [6], in experiment [7] and in experiment [8] was inactive.
On to `CN1CCN(Cc2nc(-c3ccc4c(Nc5ccc(F)c(O)c5)ccnc4c3)cs2)CC1`, for which the growth inhibition in experiment [1] and in experiment [4] was 100% (active) each time. The inhibition in experiment [2] was 0%; in experiment [3], 7%. The result in experiment [5], in experiment [6], in experiment [7] and in experiment [8] was inactive.
As for `CCN(CC)CCCC(C)Nc1ccnc2[nH]c3ccccc3c12` (stereo not drawn), the growth inhibition is 38% in experiment [1] and 82% (active) in experiment [4]. Moreover, the inhibition in experiment [2] is 0%; in experiment [3], 6%. Also, the result in experiment [5], in experiment [6], in experiment [7] and in experiment [8] was inactive.
Regarding `Cc1c(F)cc(C(=O)NC2CC2)cc1-c1ccc2c(cnn2S(=O)(=O)c2ccc(C#N)cc2)c1`, the growth inhibition in experiment [1] is 92% (active); in experiment [4], 97% (active). Besides, the inhibition in experiment [2] was 17%; in experiment [3] it was 0%. Also, the result in experiment [5], in experiment [6], in experiment [7] and in experiment [8] was inactive.
As to `COc1cccc(CN2CCCC(COC(c3ccc(F)cc3)c3ccc(F)cc3)C2)c1O` (stereo not drawn), the values for the growth inhibition in experiment [1] and in experiment [4] were 100% (active) and 98% (active), respectively. For the same molecule, the inhibition in experiment [2] is 24%; in experiment [3] it was 4%. The outcome in experiment [5], in experiment [6], in experiment [7] and in experiment [8] was inactive.
With `CC(=O)Nc1ccc(CN2CCC(NC(=O)c3cc(-c4ccc(N(C)C)cc4)cs3)C2)cc1` (stereo not drawn), the values for the growth inhibition in experiment [1] and in experiment [4] were 1% and 83% (active), respectively. The inhibition in experiment [2] is 15%; in experiment [3], 5%. Also, the result in experiment [5], in experiment [6], in experiment [7] and in experiment [8] was inactive.
In the case of `CC1(C)N=C(N)N=C(N)N1OCCOc1ccc2ccccc2c1`, the growth inhibition in experiment [1] is 96% (active); in experiment [4], 93% (active). Also, the results for the inhibition in experiment [2] and in experiment [3] were 70% (active) and 5%, respectively. For the same molecule, the result in experiment [5], in experiment [6], in experiment [7] and in experiment [8] was inactive.
Consider `O=C(NCCCCN1CCC(c2ccc3c(c2OCCN2CCCC2)CCCC3)CC1)c1ccc(-c2ccc(C(F)(F)F)cc2)cc1`, for which the values for the growth inhibition in experiment [1] and in experiment [4] were 81% (active) and 100% (active), respectively. The inhibition in experiment [2] is 25%; in experiment [3], -6%. Moreover, the result in experiment [5], in experiment [6], in experiment [7] and in experiment [8] was inactive.
As to `O=C(O)c1cc(C(F)(F)F)co1`, the values for the growth inhibition in experiment [1] and in experiment [4] were 19% and 96% (active), respectively. Besides, the inhibition in experiment [2] is -4%; in experiment [3] it was 1%. Moreover, the result in experiment [5], in experiment [6], in experiment [7] and in experiment [8] was inactive.
On to `O=C(Nc1ccc(Cl)cc1F)NC1CCN(CCCCCNC(=O)[C@@H]2C[C@H]2c2ccc(Cl)c(Cl)c2)CC1`, for which the results for the growth inhibition in experiment [1] and in experiment [4] were 27% and 101% (active), respectively. Moreover, the inhibition in experiment [2] is 46%; in experiment [3] it was -5%. Further, the outcome in experiment [5], in experiment [6], in experiment [7] and in experiment [8] was inactive.
For the molecule `COc1ccccc1C1CCN(CCCCNC(=O)c2ccc(/C=C/c3cc(Cl)cc(Cl)c3)cc2)CC1`, the growth inhibition in experiment [1] is 30%; in experiment [4] it was 96% (active). Moreover, the inhibition in experiment [2] was 36%; in experiment [3], 9%. Besides, the outcome in experiment [5], in experiment [6], in experiment [7] and in experiment [8] was inactive.
As for `COc1ccc2ncc(F)c(NC(=O)C3CCC(NCc4cc5cc(F)cc(F)c5[nH]4)CC3)c2n1` (stereo not drawn), the results for the growth inhibition in experiment [1] and in experiment [4] were 15% and 95% (active), respectively. For the same molecule, the inhibition is 18% in experiment [2] and 2% in experiment [3]. Besides, the outcome in experiment [5], in experiment [6], in experiment [7] and in experiment [8] was inactive.
